PubChem BioAssay (Tox21)
Records with an inconclusive call do not appear. Entries that show only a call come without a potency. Activity calls are given as the source filed them. The call rests on the fitted dose curve.

Assay: p53 small molecule agonists, cell-based qHTS assay with human liver microsomes (AID 1963577);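 further: p53 response element beta-lactamase reporter cells with liver microsomes plus NADPH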
Details: HCT-116 p53RE-bla with human liver microsomes, ratio, 16 h; series mostly up to 66 µM
How it was run: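 Reporter activation was measured by LiveBLAzer fluorescence intensity in p53RE-bla cells, which had been exposed to compounds for 16 h at 37 C alongside 0.5 mg/mL human liver microsomes and 0.5 mg/mL NADPH (final concentrations).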

| SMILES | Potency |
| --- | --- |
| COc1nccnc1CC(C)C | inactive |
| CC(=O)Oc1ccc(C2(c3ccc(OC(C)=O)cc3)Oc3ccccc3NC2=O)cc1 | inactive |
| O=C(/C=C/c1ccc(O)c(O)c1)O[C@@H]1C[C@@](OC(=O)/C=C/c2ccc(O)c(O)c2)(C(=O)O)C[C@@H](O)[C@@H]1O | inactive |
| CC[C@]1(O)C[C@H]2CN(CCc3c([nH]c4ccccc34)[C@@](C(=O)OC)(c3cc4c(cc3OC)N(C=O)[C@H]3[C@@](O)(C(=O)OC)[C@H](OC(C)=O)[C@]5(CC)C=CCN6CC[C@]43[C@@H]65)C2)C1 | inactive |
| Nc1ccc(F)cc1F | inactive |
| CCOCN(C(=O)CS(=O)(=O)O)c1c(C)cccc1CC | inactive |
| CC[N+](C)(CC)CC | inactive |
| CC(=O)OC(OC(C)=O)c1ccc([N+](=O)[O-])o1 | inactive |
| CC(C)C[C@H](NC(=O)[C@H](Cc1ccccc1)NC(=O)c1cnccn1)B(O)O | inactive |
| CC1=CCCC(C)(C)C12CCC(C)O2 (configuration not stated) | inactive |
| Nc1ccc(N)c2ccccc12 | inactive |
| C[Si](C)(C)C | inactive |
| CCCCC(CC)COP(=O)(O)O (configuration not stated) | inactive |
| CCO[Si](CC(C)C)(OCC)OCC | inactive |
| O=C(O)Cc1cc(I)c(Oc2cc(I)c(O)c(I)c2)c(I)c1 | inactive |
| CC(CN=Cc1ccccc1O)N=Cc1ccccc1O (configuration not stated) | inactive |

| SMILES | Potency |
| --- | --- |
| O=C(Cl)c1cc(Cl)cc(Cl)c1 | inactive |
| Nc1ccc(-c2ccc(F)cc2)cc1 | inactive |
| O=C1c2ccccc2-c2ccccc21 | inactive |
| COCCOC(=O)CC#N | inactive |
| COc1cc(NS(=O)(=O)c2ccc(N)cc2)nc(C)n1 | inactive |
| O=C(O)CCCCCCCCCC(=O)O | inactive |
| COC(=O)c1ccc(C(=O)O)cc1 | inactive |
| c1csc(SSc2cccs2)c1 | inactive |
| CNC(=S)NN | inactive |
| CCOc1ccc(O)cc1 | inactive |
| O=C(OCCc1ccccc1)c1ccccc1 | inactive |
| O=C[C@@H](O)[C@H](O)[C@H](O)CO | inactive |
| CCc1c(C)[nH]c2c1C(=O)C(CN1CCOCC1)CC2 (configuration not stated) | inactive |
| CCCc1ccccc1O | inactive |
| c1ccc(C[n+]2cccc3ccccc32)cc1 | inactive |
| Cc1cc(C)c(C)c(C)c1 | inactive |
